# Measured values as given in PubChem BioAssay AID686978 (National Center for Advancing Translational Sciences (NCATS), 2013).
# Out of some 420,000 compounds screened, about 64,000 (15%) were called active. Another 27% or so got no clear call; they are omitted. Calls come from the whole dose curve; as a rule, active = well fitted inhibition curve with a large enough effect; inconclusive = small, poorly fitted or top-dose-only effect; inactive = flat fitted curve, though single readings scatter. Not all results are given here.
# Assay: qHTS for Inhibitors of human tyrosyl-DNA phosphodiesterase 1 (TDP1): qHTS in cells in absence of CPT; note: nearly all actives have a fitted effect of over 55% in size
# Conditions: DT40 Tdp1-/- hTDP1 cells, no CPT, ATP luminescence, 48 h; activity change, negative = growth inhibition: at 46.2 µM (top of the series)
# In short: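 Growth kinetics read by CellTiter-Glo luminescence after ≥48 hr at 37 °C. Cells: DT40 Tdp1-/- stably carrying human TDP1, 400 per well, compound exposure in the absence of CPT (DMSO vehicle).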
# % is set by controls: 0 for no effect and ±100 for the full control effect; potency is the fitted concentration of half-maximal effect.
Structure (SMILES),"activity change, negative = growth inhibition",Potency
COC(C[C@H](O)CC(=O)[C@@H](C)OCc1ccccc1)OC,-3.29% (inactive),–
Cc1nn(Cc2ccccc2)c(C)c1C(=O)N1CCN(CC(=O)Nc2ccccc2Cl)CC1,–,23.1 µM (active)
CC(=O)Nc1cccc(C(=O)OCC(=O)Nc2nnc(-c3ccccc3)o2)c1,1.04% (inactive),–
Cc1cc(NC(=O)Nc2ccc(Cl)cc2)n(-c2ccccc2)n1,-14.9% (inactive),–
CCN(C(=O)Cn1cc(S(=O)(=O)N2CCN(c3ccccc3F)CC2)c2ccccc2c1=O)c1ccc(C)c(C)c1,–,10.3 µM (active)
Cc1cc2c(cc1C)NC1(C[C@H]3CCC(=O)N4CC[C@@H](C1)[C@@H]34)C(=NC(C)(C)CC(C)(C)C)N2 (some centres undefined),–,20 µM (active)
O=C(O)CSc1nnc(-c2ccc3c(c2)OCO3)n1-c1ccccc1,-10.5% (inactive),–
CCN(CC)CCCN=Cc1c(O)n(-c2ccc(C)cc2)c(=O)c2ccccc12,-22.5% (inactive),–
COc1cccc(-n2cc(C(=O)O)c3ccccc3c2=O)c1,-8.51% (inactive),–
CCC(C(=O)NC(C)(C)C)n1c(-c2ccccc2)nc2ccccc21 (centres undefined),–,18.4 µM (active)
CN(C)/C=C(/C(=O)c1ccc(Cl)cc1)S(=O)(=O)c1ccccc1,-7.39% (inactive),–
CCNC(=O)N1CCCC(C(=O)c2ccc(-c3ccccc3)cc2)C1 (centres undefined),–,9.2 µM (active)
COc1c(F)c(F)c(-c2csc(N)n2)c(F)c1F,-28.9% (inactive),–
COC(=O)CSC1=C(C#N)C(c2ccccc2OC)C(C(=O)OC)C(=O)N1 (centres undefined),-2.46% (inactive),–
O=C(CSc1nnc(CNC(=O)c2ccccc2)n1-c1ccc(F)cc1)Nc1ccccc1F,-10.5% (inactive),–
COc1ccccc1CN1CCN(Cc2cc(OC)c(OC)cc2OC)CC1,-29.9% (inactive),–
Cn1nc(-c2ccccc2)c2cc([N+](=O)[O-])ccc21,0.26% (inactive),–
COc1ccc(C)cc1NC(=O)CNCc1cccs1,-1.9% (inactive),–
CC1CCCCC1NC(=O)c1cc(=O)[nH]c2ccccc12 (centres undefined),-24.4% (inactive),–
CCOc1c(Nc2cccc(Cl)c2)c(=O)c1=O,-14.5% (inactive),–
NS(=O)(=O)c1ccc(NS(=O)(=O)/C=C/c2ccccc2)cc1,-16.4% (inactive),–
Nc1ccc(-n2nncc2-c2ccco2)cc1,-7.69% (inactive),–
O=C(OCC(=O)N1CCCCCC1)c1ccc(Br)c(S(=O)(=O)N2CCOCC2)c1,-24.2% (inactive),–

Structure (SMILES),"activity change, negative = growth inhibition",Potency
COc1ccc(C(CNC(=O)CSc2ccccc2)N2CCOCC2)cc1 (centres undefined),-26.7% (inactive),–
COc1cccc(C2=CC(=O)C[C@H](c3ccc(F)cc3)C2)c1OC,-29.4% (inactive),–
Cc1nc2ccc(N)nc2nc1C,0.191% (inactive),–
COc1cc2c(cc1OC)C(Cc1cc(OC)c(OC)cc1[N+](=O)[O-])=NCC2,–,11.6 µM (active)
Cc1ccc(NC(=O)Nc2ccc3oc(C)nc3c2)cc1,-25.8% (inactive),–
Cc1ccc(S(=O)(=O)NCc2cn3ccsc3n2)c(C)c1,-25.2% (inactive),–
CCc1cccc(C)c1NC(=O)COC(=O)CNC(=O)c1cccs1,1.78% (inactive),–
C=CCn1c(SCC(=O)NC23CC4CC(CC(C4)C2)C3)nc(O)cc1=O,4.5% (inactive),–
CCNc1c(NS(=O)(=O)c2ccc(C3CCCCC3)cc2)c(=O)oc2ccccc12,–,16.4 µM (active)
CCN(C(=O)COC(=O)c1c(C)nn(-c2ccccc2)c1Cl)c1c(N)n(Cc2ccccc2)c(=O)[nH]c1=O,18.7% (inactive),–
O=C(CSc1ncccn1)NC(=O)NCc1ccccc1,-8.73% (inactive),–
CCOc1ccccc1C(=O)Nc1ccc2c(c1)N(C)C(=O)c1ccccc1S2,–,3.66 µM (active)
COc1cc(/C=C/C(=O)OCC(=O)N2CCOCC2)ccc1OCC#N,-18.8% (inactive),–
COc1cc(C)nc(N2CCCC(C(=O)NCC(C)C)C2)n1 (centres undefined),-8.52% (inactive),–
Cc1c(-c2ccccc2)cn2c1-c1ccc(C)n1CC2,–,16.4 µM (active)
CCN(CC(=O)N1CCCC1)S(=O)(=O)c1ccc(F)cc1,6.24% (inactive),–
COC(=O)C(C)Sc1ccc2nnc(-c3cccc(F)c3)n2n1 (centres undefined),-17.7% (inactive),–
Cc1noc(C)c1S(=O)(=O)N(CC(=O)Nc1ccc2c(c1)OCCO2)c1ccc(C(C)C)cc1,–,14.6 µM (active)
COc1ccc(C(=O)NCc2cn3ccccc3n2)cc1,3.12% (inactive),–
CCOC(=O)c1cc(-c2ccc(F)cc2)n(CC(=O)NCc2ccccn2)c1C,-1.43% (inactive),–
CCCn1nc(C(=O)Nc2ccc3nc(C)sc3c2)c2ccccc2c1=O,–,18.4 µM (active)
CCN(Cc1ccncc1)C(=O)[C@@H](CO)c1ccccc1,2.72% (inactive),–
Cc1ccc(-c2nc(=N)sn2Cc2ccccc2)cc1,–,4.47 µM (active)

Structure (SMILES),"activity change, negative = growth inhibition",Potency
Cc1ccc2nc(COc3cccc(NC(=O)c4cccc(Cl)c4)c3)cc(=O)n2c1,-22.2% (inactive),–
COc1cc(-c2cccnc2)cc2c1OCCN(C(=O)Cc1csc(C)n1)C2,-6.19% (inactive),–
CC1COC2C(O1)N(S(C)(=O)=O)CCN2S(C)(=O)=O (centres undefined),-9.7% (inactive),–
Cc1ccccc1N1C(=O)C2ON(c3ccccc3)C(c3ccncc3)C2C1=O (centres undefined),-8.98% (inactive),–
CC(C(=O)N1CCN(c2ccccc2F)CC1)c1ccc([N+](=O)[O-])cc1 (centres undefined),-28.8% (inactive),–
O=C(NNS(=O)(=O)c1ccccc1C(F)(F)F)c1cc2ncc(C(F)(F)F)cc2s1,-18.1% (inactive),–
Cc1ccc(S(=O)(=O)N2CCC(C(=O)N[C@@H](C)C(=O)NCc3ccco3)CC2)cc1,-26.1% (inactive),–
Cc1nc2c(OCC(=O)C(C)(C)C)cccn2c1N(C)Cc1cccs1,-75% (inactive),–
CC(=O)Nc1ccn(Cc2c(F)cccc2Cl)n1,-21.4% (inactive),–
O=[N+]([O-])c1ccc2nc(-c3ccccn3)[nH]c2c1,–,1.16 µM (active)
CC1=NN(c2ccc(Cl)c(C(=O)O)c2)C(=O)/C1=C/c1ccc(-c2ccccc2[N+](=O)[O-])o1,2.39% (inactive),–
CN(CC(=O)Nc1ccccc1Cl)C(=O)c1ccccc1SCC(=O)N1CCCC1,-16.5% (inactive),–
N#Cc1cc([N+](=O)[O-])ccc1NCC1CCCO1 (centres undefined),-0.195% (inactive),–
COc1cc(NS(=O)(=O)c2ccc(NC(=O)c3ccc([N+](=O)[O-])cc3)cc2)ncn1,-9.31% (inactive),–
CS(=O)(=O)c1ccc2nc(NC(=O)c3ccc(N4CCCC4=O)cc3)sc2c1,-0.935% (inactive),–
Cc1[nH]c(N)nc(=S)c1CCCNc1ccccc1,–,16.4 µM (active)
CCC1C(C#N)=C(SC)NC2=C1C(=O)CC(C)(C)C2 (centres undefined),-24.4% (inactive),–
CC1CCc2c(c3ccccc3[nH]c2=O)O1 (centres undefined),1.73% (inactive),–
O=C(NCCCn1ccnc1)/C(=C\c1ccccc1F)NC(=O)c1ccccc1,-16.8% (inactive),–
O=C(Cc1cccs1)NCc1cccc(C(F)(F)F)c1,-13.7% (inactive),–
COC(=O)[C@@H]1CC2=CC(=O)CC[C@]2(C)[C@@]23O[C@@H]2C[C@@]2(C)[C@@H](CC[C@@]24CCC(=O)O4)[C@H]13,-25.3% (inactive),–
O=C1NC2(CCCCCC2)C(=O)N1CCS(=O)(=O)Oc1ccccc1,-21.8% (inactive),–
COc1ccccc1OCCCCCCN1CCN(C)CC1,-25% (inactive),–
